Here are results for one molecule from PubChem BioAssay.

A number with no mark means an inactive call. Inconclusive results are not listed. Activity calls are given as the source filed them. Unless noted, the rule behind the calls is not given here.

Experiment [1] concerns the target ATP-dependent translocase ABCB1 (Homo sapiens) (UniProt P08183). As to the kind of experiment: P-glycoprotein substrate transport blockade – cell-based (AID 377; in the data active = fluorescence slope change above about 50%). Conditions: MDR1-expressing cells, fluorescent substrate accumulation slope; hits give high values; concentration not given here.
Experiment [2] can be described thus: antimalarial activity against Dd2 strain (AID 2302;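 active = growth inhibition above 50% at the single 2 µM test dose, taken to imply half-maximal potency below 2 µM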;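 note: 0% = DMSO untreated growth and 100% = chloroquine plus artemisinin killed control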). The settings on record: P. falciparum Dd2 in RBCs, LDH growth readout, 72 h; at 2 µM; hits give high values.
A short description of experiment [3]: human hepatoma cell viability loss – ATP luminescence, cytotoxicity control for P. falciparum antimalarial project, primary screen (AID 2303;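 active = inhibition above 50%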;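 note: 0% = DMSO wells and 100% = digitonin-killed cells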). Conditions: HepG2 viability, 24-48 h, at 10 µM, hits give high values.
Experiment [4] concerns the target L-lactate dehydrogenase (Plasmodium falciparum (isolate CDC / Honduras)) (UniProt Q27743). As to the kind of experiment: PfLDH activity inhibition – cell lysate, 3D7 strain, counter-screen for P. falciparum growth inhibition project (AID 2304).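 Note: 0% = vehicle and 100% = reference inhibitor.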 Conditions: P. falciparum 3D7 crude extract, LDH APAD/NBT absorbance; at 2 µM; hits give high values.
Experiment [5] in a line: inhibition of 3D7 malaria parasite growth – strain 3D7 (AID 2306).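 Note: 0% = DMSO wells and 100% = chloroquine plus artemisinin control wells.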 The settings on record: P. falciparum 3D7 erythrocytic growth, LDH absorbance, 72 h; at 2 µM; hits give high values.

ATP-dependent translocase ABCB1 (Homo sapiens), sequence (P08183 whole entry, looked up): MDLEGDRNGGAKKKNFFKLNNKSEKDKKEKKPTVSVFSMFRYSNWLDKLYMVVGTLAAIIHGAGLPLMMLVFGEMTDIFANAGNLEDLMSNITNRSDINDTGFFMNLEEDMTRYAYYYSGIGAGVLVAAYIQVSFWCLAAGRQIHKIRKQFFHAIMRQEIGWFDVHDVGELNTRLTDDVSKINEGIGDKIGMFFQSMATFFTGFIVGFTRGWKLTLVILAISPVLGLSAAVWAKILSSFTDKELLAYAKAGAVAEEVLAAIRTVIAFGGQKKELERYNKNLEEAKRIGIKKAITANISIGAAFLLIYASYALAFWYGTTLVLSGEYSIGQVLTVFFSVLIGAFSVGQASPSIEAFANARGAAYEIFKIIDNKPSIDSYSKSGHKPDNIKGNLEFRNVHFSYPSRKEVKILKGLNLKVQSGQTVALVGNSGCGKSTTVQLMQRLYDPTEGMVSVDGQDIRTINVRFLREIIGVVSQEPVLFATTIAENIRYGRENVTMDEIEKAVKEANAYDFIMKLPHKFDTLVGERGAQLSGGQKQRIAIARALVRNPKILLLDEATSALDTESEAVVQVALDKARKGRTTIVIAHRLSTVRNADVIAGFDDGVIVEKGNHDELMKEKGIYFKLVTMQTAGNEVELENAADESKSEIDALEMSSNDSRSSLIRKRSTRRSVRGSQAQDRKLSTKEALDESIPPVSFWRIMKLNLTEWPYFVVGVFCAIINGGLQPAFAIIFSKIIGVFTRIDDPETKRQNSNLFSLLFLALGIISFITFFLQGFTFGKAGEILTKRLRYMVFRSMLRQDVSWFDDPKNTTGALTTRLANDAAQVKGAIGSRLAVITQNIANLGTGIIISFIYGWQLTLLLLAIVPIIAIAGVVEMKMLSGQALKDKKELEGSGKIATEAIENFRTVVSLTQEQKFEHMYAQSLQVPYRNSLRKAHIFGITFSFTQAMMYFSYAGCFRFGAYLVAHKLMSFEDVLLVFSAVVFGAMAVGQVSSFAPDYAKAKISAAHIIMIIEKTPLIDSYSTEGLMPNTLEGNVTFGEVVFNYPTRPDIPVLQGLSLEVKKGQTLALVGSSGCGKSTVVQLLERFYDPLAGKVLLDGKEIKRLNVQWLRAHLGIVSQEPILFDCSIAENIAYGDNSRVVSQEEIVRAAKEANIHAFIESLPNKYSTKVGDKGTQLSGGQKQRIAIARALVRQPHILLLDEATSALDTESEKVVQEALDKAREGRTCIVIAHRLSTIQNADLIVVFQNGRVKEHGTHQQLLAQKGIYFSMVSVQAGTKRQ
L-lactate dehydrogenase (Plasmodium falciparum (isolate CDC / Honduras)), sequence (Q27743 whole entry, looked up): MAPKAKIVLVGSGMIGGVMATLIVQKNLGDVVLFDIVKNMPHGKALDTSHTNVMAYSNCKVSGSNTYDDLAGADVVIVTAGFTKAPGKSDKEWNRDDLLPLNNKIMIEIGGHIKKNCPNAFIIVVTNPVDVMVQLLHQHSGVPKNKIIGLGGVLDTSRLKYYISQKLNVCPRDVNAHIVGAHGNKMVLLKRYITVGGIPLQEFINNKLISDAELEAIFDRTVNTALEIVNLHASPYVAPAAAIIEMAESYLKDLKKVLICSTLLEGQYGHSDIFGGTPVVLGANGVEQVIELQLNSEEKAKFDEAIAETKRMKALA

On to `CN(Cc1cnc2nc(N)nc(N)c2n1)c1ccc(C(=O)NC(CCC(=O)O)C(=O)O)cc1` (stereo not given), for which the fluorescence slope change in experiment [1] is -5.4%. Further, the growth inhibition was 66% (active) in experiment [2] and 91% (active) in experiment [5]. The inhibition was 65% (active) in experiment [3] and -1% in experiment [4].
